Hit rate of the full screen: of about 38,000 compounds, about 1,200 (3.2%) showed an effect of 50% or more. The median lay at about -58%. Only a selection was taken, and strong results are over-represented in it overall.
The molecules below were run on Plasmodium falciparum (assay: Calibr Malaria Delayed Death Assay SOP). Details: concentration 4.99e-06 (unit not given; other assays of the set use mol/L).
Format: functional, organism-based
Parameters: scale not given: in the data most compounds retested in dose-response had high values

Row | Compound | Percent Effect
1 | Cc1ccc(CN2CCc3c(COC(C)C)nn(C)c3C2)s1.O=C(O)C(F)(F)F | -19.42%
2 | CNC(=O)N(C)CC1(c2ccc(Br)cc2)CC1 | -138.2%
3 | Cc1cc(CS(=O)(=O)NC2CCCCC2)on1 | -56.68%
4 | CS(=O)(=O)N1CCO[C@@H]2CN(C(=O)C3CCOC3)CC[C@@H]2C1 (stereo partly specified) | -33.97%
5 | NC(=O)NCC1CCCCN1C(=O)c1cc(F)cc(F)c1 (stereo unspecified) | -156.9%
6 | O=C(O)CCCC(=O)N1CCC(c2noc3cc(F)ccc23)CC1 | -131.6%
7 | N#Cc1cccc(OCCN2CCC(C(=O)N3CCOCC3)CC2)c1 | -57.78%
8 | CN(Cc1cncnc1)[C@H]1CN(C(=O)c2ccc[nH]2)[C@@H]2CCCO[C@@H]21 | -58.36%
9 | CCOc1ccc2nc(CN3CCC(CNC(C)=O)C3)ccc2c1 (stereo unspecified) | 36.59%
10 | CC(C)c1ncc(C(=O)N2CCOCC2CC(=O)c2ccco2)s1 (stereo unspecified) | -45.87%
11 | CC(=O)Nc1nc(C2CCN(C(=O)c3ccncc3)CC2)cs1 | 10.73%
12 | Fc1ccc(CN2CCC3(CCCN(c4nncs4)C3)C2)cc1.O=C(O)C(F)(F)F (stereo unspecified) | -107.3%
13 | O=C(CCCn1cncn1)NC1CCc2nccn2C1 (stereo unspecified) | -11.39%
14 | Cc1cc(N2CCCN(Cc3ccc(C)o3)CC2)ccn1 | 32.48%
15 | Cc1ccc(CN2CC[C@H]3CO[C@H](CN4CCCC4)[C@H]3C2)o1.O=C(O)C(F)(F)F.O=C(O)C(F)(F)F | 27.44%
16 | CCOc1cc(C(=O)NS(=O)(=O)c2cccc(C#N)c2)ccc1OC | -127.1%
17 | CCOc1ccc(CNC(C)c2cccc(S(=O)(=O)NC)c2)cc1 (stereo unspecified) | 46.18%
18 | COc1cccc(CC(=O)N2CCCSCC2CN2CCCC2)c1 (stereo unspecified) | 54.27%
19 | CCc1[nH]c2c(CNc3cc(C)nc(NC)n3)cc(C)cc2c1C | 84.97%
20 | CC(C)NC(=O)CNC(C)c1c(F)cccc1Cl (stereo unspecified) | -63.71%
21 | c1cnc(N2CCCC3(CCN(Cc4ccsc4)C3)C2)nc1 (stereo unspecified) | 66.41%
22 | Cc1cccc(CN2CC3(CCN(C(=O)C4CC4)CC3)OCC2=O)n1 | -86.74%

Row | Compound | Percent Effect
23 | N#Cc1cccc(CNC(=O)Nc2cccnc2N2CCCC2)c1 | -57.4%
24 | Cc1ccc(NC(=O)CN2CCOCC2)c(F)c1 | -28.6%
25 | O=C(Cn1ccc2sccc2c1=O)NC1CCCCC1 | -23.53%
26 | CCOC(C)C(=O)N1CCCN(Cc2csc(CC)n2)CC1 (stereo unspecified) | -48.75%
27 | c1[nH]c(CC2CCCC2)nc1CN1CCCC2(CCOC2)C1 (stereo unspecified) | 81.53%
28 | CCN(Cc1cnn(CC)c1)Cc1c(Cl)cncc1Cl | -11.88%
29 | Cc1ccc(C(=O)N2CCC3(CCC(=O)N(C(C)C)C3)CC2)c(O)c1 | -20.48%
30 | Cc1cc(CN2CCN(c3ccc4nncn4n3)CC2)no1 | -4.981%
31 | CNc1nc(C)cc(NCc2cc(C)cc3c(C)c(C)[nH]c23)n1 | 92.52%
32 | COc1cc2nc(NCc3scnc3C)nc(N)c2cc1OC | 89.32%
33 | O=C(CCCNCc1ccc(Cl)c2cccnc12)NC1CC1 | 8.752%
34 | CCN(CC)C(CNS(=O)(=O)c1ccc(C(N)=O)cc1)c1ccco1 (stereo unspecified) | -82.08%
35 | Fc1ccc(CN2CCC3(CC2)CCN(Cc2nccs2)CC3)cc1.O=C(O)C(F)(F)F.O=C(O)C(F)(F)F | 86.13%
36 | N#Cc1ccc(CNC(=O)NC2CCN(c3ncccn3)CC2)cc1 | -82.81%
37 | O=C(Nc1ccccc1OC1CCOC1)c1ccon1 (stereo unspecified) | -94.04%
38 | COC(=O)C(C)(C)NC(=O)c1cnc(Cc2ccc(F)cc2)s1 | 74.7%
39 | Cc1nn(C)c(N(C)C)c1CNCC(O)c1ccccc1 (stereo unspecified) | -52.78%
40 | COC(=O)c1ccc(C2CC(=O)Nc3c2cnn3C)cc1 (stereo unspecified) | -67.54%
41 | COCCN1CCCCC12CC(=O)N(c1cccc(C#N)c1)C2.O=C(O)C(F)(F)F (stereo unspecified) | -143.4%
42 | CC(C)[C@H]1CN(S(=O)(=O)c2cccnc2)C[C@@H]1N | -121.7%
43 | O=C(NCCCN1CCOCC1)c1ccc(-n2ccc3ccccc32)s1 | 33.29%
44 | CC(C)Cc1noc(C2CCCN(C(=O)CCc3cnn(C)c3)C2)n1 (stereo unspecified) | -27.67%

Row | Compound | Percent Effect
45 | CC(C)N1CCO[C@@H]2CN(S(=O)(=O)c3cccs3)CC[C@@H]2C1.O=C(O)C(F)(F)F | 50.24%
46 | NCC1CCN(c2nc(C3CCCC3)nc3c2CCNCC3)C1 (stereo unspecified) | 93.21%
47 | CC(C)Oc1ncccc1CNC(=O)C1CCCN(C(=O)C2CC2)C1 (stereo unspecified) | -154.7%
48 | Cn1cc(CN2CCCN(CCCc3ccccc3)CC2)cn1 | -23.65%
49 | Cc1cc(C)nc(Nc2cccc(C3CCCN(CCO)C3)n2)n1 (stereo unspecified) | 10.75%
50 | N#Cc1csc(CNCCOc2ccccc2)c1 | -47.61%
51 | CCCc1nnc(N2CCC3(CC2)CN(C)C(=O)O3)o1 | -93.43%
52 | O=C(NCCc1cnccn1)c1cccc(S(=O)(=O)NC2CCOC2)c1 (stereo unspecified) | -80.94%
53 | CCS(=O)(=O)N1CCC2(CN(Cc3ccc(C)o3)C2)C1 | -57.27%
54 | CSc1nc2ccsc2c(=O)n1CC(=O)N1CCCCC1C (stereo unspecified) | -137.7%
55 | CCOCc1nc2c(c(N3CCN4CCCC4C3)n1)CCNCC2 (stereo unspecified) | -33.92%
56 | CC1CCN(C(CNC(=O)CCn2cccn2)c2cccs2)CC1 (stereo unspecified) | -77%
57 | CC(c1ccc(F)cc1F)N1CCN(CCN2CCCC2=O)CC1 (stereo unspecified) | -15.63%
58 | COc1cc(-c2n[nH]c(CCN)n2)cc(OC)c1OC | -46.27%
59 | NC(=O)C(CNC(=O)Cc1ccsc1)Cc1ccc(F)cc1 (stereo unspecified) | -150.5%
60 | CC(C)(N)C(=O)N1CCCC1c1cncc(Oc2ccccc2)n1 (stereo unspecified) | 77.57%
61 | NC(=O)c1ccc(N2CCCCC2)c(NC(=O)c2ccc(Br)cc2)c1 | 70.21%
62 | Cc1cc(N2CCCC(N(C)C)C2)n2nccc2n1 (stereo unspecified) | -65.48%
63 | CCOCc1ncn2c1CN(C(=O)Nc1cccc(F)c1)CC2 | -77.13%
64 | COc1ccc(CN2CCC(C(N)=O)C2)c(Br)c1OC (stereo unspecified) | -101%
65 | CC(C)CN1CC(C(=O)NCCOc2ccc3c(c2)OCO3)CC1=O (stereo unspecified) | -115.4%
66 | COC(=O)C(O)C1CCN(CCc2ccncc2)CC1 (stereo unspecified) | -64.35%

— ChEMBL document CHEMBL3988442, “University of Dundee, Small-Polar-MMV Screening Library” (2021)
